The values that follow come from PubChem BioAssay (NCI).

What all share (test): NCI-60 one-dose screen, 48 h (100 = growth as untreated, 0 = no growth, -100 = all killed)
What all share (conditions): 10 µM unless noted

Experiment [1] has as its system SK-MEL-2 melanoma.
The test system of experiment [2] is EKVX NSCLC.
For experiment [3], the system named is SN12C renal.
In experiment [4] the test system is UO-31 renal.
In experiment [5] the test system is TK-10 renal.
Experiment [6] relates to ACHN renal.
Experiment [7] has as its system CAKI-1 renal.
The test system of experiment [8] is A498 renal.
In experiment [9] the test system is CCRF-CEM leukemia.
For experiment [10], the system named is MOLT-4 leukemia.

Compounds without any hit were thinned out: in the full panel of roughly 83,000, 20% have a hit.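 Assay: single dose, 48 h. Readout: percent growth (0 = no net growth; negative = cell death). Active: <10.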 A number with no mark means an inactive call. Active and inactive are the calls of the source.

For the compound `COc1ccc(-c2cnc(NC(=O)CCCCCCNC(=O)C(O)(O)C(F)(F)F)s2)cc1`, the growth in experiment [1] was -27.3% (active); in [2], 19.6%; in [3], 3.72% (active); in experiment [4], -27.4% (active); in [5], -20.1% (active); in experiment [6], -29.5% (active). The growth was -39.9% (active) in [7], -44.2% (active) in experiment [8], 18.7% in experiment [9] and 6.5% (active) in experiment [10].

For the compound `O=S(=O)(Oc1ccc(-c2cn3ccoc3n2)cc1)c1cccc(C(F)(F)F)c1`, the growth in experiment [1] was 104%; in [2], 102%; in [3] it was 96.2%; in experiment [4], 93.1%; in [5], 85.4%; in experiment [6], 102%. Besides, the growth was 86.9% in [7], 88.8% in experiment [8], 106% in [9] and 103% in [10].

As for `CCOC(=O)c1c(NC(=O)c2cccc(C(F)(F)F)c2)sc2c1CCC(=O)C2`, the growth was 71.9% in experiment [1]; 39.4% in experiment [2]; 42.9% in [3]; 7.65% (active) in experiment [4]; 54.9% in experiment [5]; 8.52% (active) in experiment [6]. In addition, the growth in experiment [7] was 23.9%; in experiment [8] it was 106%; in [9], 8.47% (active); in [10] it was 36.8%.

`CN1CCN(Cc2ccc(NC(=O)c3cncc(C#Cc4cnc(N)nc4)c3)cc2C(F)(F)F)CC1`: the growth in [1] was -65.2% (active); in experiment [2], 43.9%; in experiment [3], 11.5%; in experiment [4], 4.98% (active); in experiment [5], 17.4%; in [6], 7.78% (active). Further, the growth was 0.371% (active) in [7], -17.2% (active) in [8], 30.9% in experiment [9] and 21.9% in experiment [10].

As to `O=C(CCCCCC/C=C\c1csc(Br)n1)NO`, the growth in [1] is 101%; in experiment [2], 94%; in [3], 98.2%; in [4], 60.6%; in experiment [5] it was 59.4%; in experiment [6] it was 82.8%. Besides, the growth in experiment [7] was 78.7%; in [8] it was 87.1%; in experiment [9] it was 52.7%; in experiment [10], 63.7%.

With `COC(=O)[C@@H](Cc1c[nH]c2ccccc12)NC(=O)CCCCOc1cc(O)c2c(=O)cc(-c3ccccc3)oc2c1`, the growth is 90.5% in experiment [1]; 86.8% in experiment [2]; 95.2% in experiment [3]; 68.8% in experiment [4]; 132% in experiment [5]; 91.8% in experiment [6]. In addition, the growth is 71.9% in experiment [7], 70% in experiment [8], 83.1% in experiment [9] and 65.1% in experiment [10].

Regarding `O=C(N/N=C/c1cc2ccccc2nc1Cl)c1cc(-c2nc3ccccc3[nH]2)nc2ccccc12`, the growth in [1] was 82.8%; in experiment [2], 93.5%; in [3], 99.9%; in experiment [4], 70.7%; in [5] it was 91.7%; in [6], 89%. Also, the growth in [7] is 71.6%; in [8], 54.6%; in experiment [9] it was 87.8%; in [10], 82.2%.

As for `O=C(O)c1ccc(-n2c(=O)n(-c3cccc(C(F)(F)F)c3)c(=O)c3cc(-c4ccc(F)cc4F)ccc32)cc1`, the growth in experiment [1] was -32% (active); in experiment [2], 5.67% (active); in experiment [3], -5.12% (active); in experiment [4], 8.03% (active); in [5] it was 4.33% (active); in [6], 1.36% (active). Also, the growth is -6.76% (active) in [7], -20.5% (active) in [8], 19.5% in [9] and 4.7% (active) in [10].

As for `CC1=C(C)C(=O)C(Nc2cccc(C)c2)=C(Br)C1=O`, the growth in [1] is 117%; in experiment [2] it was 68.7%; in experiment [3], 96.9%; in experiment [4] it was 80.2%; in experiment [5], 152%; in experiment [6] it was 95.7%. Also, the growth was 99.3% in experiment [7], 95.5% in experiment [8], 16.5% in [9] and -29.9% (active) in experiment [10].

Take `COc1cc(-c2nc(-c3ccccc3)[nH]c2-c2ccnc(NCCCNS(=O)(=O)c3ccc(C)cc3)n2)ccc1F`: the growth in experiment [1] was 104%; in experiment [2] it was 74.5%; in [3], 89.3%; in [4] it was 78.6%; in experiment [5], 123%; in experiment [6], 84.6%. Moreover, the growth in [7] was 105%; in experiment [8] it was 84.1%; in experiment [9] it was 56.9%; in experiment [10], 45.1%.

As for `Cn1cc(-c2cc3ncnc(Nc4ccc(CC(=O)Nc5nc(C(C)(C)C)cs5)cc4)c3s2)cn1`, the growth is 36.5% in experiment [1]; 48% in experiment [2]; 23.6% in [3]; 31.6% in [4]; 44.7% in experiment [5]; 18.6% in [6]. Moreover, the growth in experiment [7] was 7.53% (active); in [8], -4.34% (active); in experiment [9], 23.1%; in experiment [10], 16%.

On to `C#CCN(C)CCCOc1ccc(NCc2ccc(C(=O)NO)cc2)cc1Cl`, for which the growth in [1] was 15%; in experiment [2], 35.5%; in experiment [3], 37.8%; in [4], -13.7% (active); in experiment [5], -3.24% (active); in experiment [6] it was 9.03% (active). Moreover, the growth in experiment [7] was 8.63% (active); in experiment [8], -14.9% (active); in [9], 13.7%; in experiment [10], 17.3%.

Regarding `CCOP(=O)(OCC)OC[C@]12CC[C@@H](C)[C@H](C)C1C1=CC[C@@H]3[C@@]4(C)CCCNC(C)(C)[C@@H]4CC[C@@]3(C)[C@]1(C)CC2` (stereo not given in full), the growth in experiment [1] was 109%; in [2], 36.8%; in experiment [3], 40.1%; in [4], 21.1%; in [5] it was 61.2%; in experiment [6], 34.4%. Further, the growth is 13% in [7], 66.3% in experiment [8], -33.3% (active) in experiment [9] and -69.1% (active) in experiment [10].
